HT1080 IDH1KD tx = kills HT-1080 cells with IDH1 knockdown. HT-1080 IDH1 knockdown viability, ATP luminescence, 48 h. Potency, µM (highest dose often 46.1 µM), hits mostly cytotoxic. 360,000 compounds, 2% hits
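Cytotoxicity counter-line: IDH1KD HT-1080, 48 h, CellTiter-Glo. Curves classed by r2, magnitude and activity.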
TDP1 cell noCPT = qHTS for Inhibitors of human tyrosyl-DNA phosphodiesterase 1 (TDP1): qHTS in cells in absence of CPT; DT40 Tdp1-/- hTDP1 cells, no CPT, ATP luminescence, 48 h; Potency, µM (top dose mostly 46.2 µM), actives largely listed as inhibitors; 420,000 compounds, 15% hits; note: nearly all actives have a fitted effect of over 55% in size
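Stably hTDP1-transfected Tdp1-null chicken DT40 cells were treated with library compounds minus camptothecin and grown for at least 48 hr at 37 °C, after which cellular ATP was quantified by luminescence.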
KB-3-1 tox = KB-3-1 parental cell cytotoxicity | Potency, µM (highest dose often 46.1 µM), actives largely listed as cytotoxic | 400,000 compounds, 1.4% hits | KB-3-1 viability, CellTiter-Glo ATP luminescence, 72 h; note: nearly all actives have a fitted effect of over 60% in size
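KB-3-1 parental drug-naive adenocarcinoma cells in DMEM/10% FBS, incubated 72 h at 37 C with pin-transferred compounds across a concentration series. Viability by CellTiter-Glo luminescence; concentration-response curves fitted after normalization.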
DT40 TDP1 CPT = DT40-hTDP1 cell growth loss with CPT | chicken DT40 Tdp1-/-;hTDP1 cells + 20 nM CPT, ATP luminescence, 48 h | Potency, µM (highest dose often 46.2 µM), usual class: inhibitors | 420,000 compounds, 12% hits; note: nearly all actives have a fitted effect of over 55% in size
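Chicken DT40 Tdp1-/- cells complemented with human TDP1, 400 cells/well, exposed to compounds plus 20 nM camptothecin for at least 48 h at 37 C; viability read as ATP content by CellTiter-Glo luminescence.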
HT1080-NT tox = kills 2HG-producing HT-1080-NT fibrosarcoma cells. HT-1080-NT fibrosarcoma viability, CellTiter-Glo ATP luminescence, 48 h. Potency, µM (titrated, usually from 46.1 µM), actives largely listed as cytotoxic. 360,000 compounds, 1.6% hits;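 note: NT is the 2HG producing partner of a matched IDH1 knockdown line; nearly all actives have a fitted effect of over 55% in size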
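Fibrosarcoma NT cells, 750 per well in 5% FBS RPMI, were exposed to compound for 48 hours. Viability: CellTiter-Glo luminescence.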
KB-V1 cytotox = KB-V1 MDR subline cytotoxicity. KB-V1 MDR cells viability, CellTiter-Glo, 72 h. Potency, µM (series often up to 46.1 µM), usual class: cytotoxic. 400,000 compounds, 3.4% hits; note: nearly all actives have a fitted effect of over 60% in size
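Drug-selected KB-V1 cells, grown in DMEM lacking phenol red with 10% FBS, receive compound titrations; after three days at 37 degrees C, surviving cell ATP is quantified by CellTiter-Glo luminescence and responses normalized and curve-fitted.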
Hits are given with their value; i = inactive; ? = inconclusive; nt = no result shown; [ ] = remark or other dose. Only some compounds are listed: those with a hit (about 19% of all), similar ones and a draw of the others. Calls come from the whole dose curve; as a rule, active = well fitted curve in the direction sought with a large enough effect; inconclusive = small, poorly fitted or top-dose-only effect, or another doubt; inactive = no such curve, though single readings can be large; an effect the other way counts as inactive or inconclusive.

SMILES	HT1080 IDH1KD tx	TDP1 cell noCPT	KB-3-1 tox	DT40 TDP1 CPT	HT1080-NT tox	KB-V1 cytotox
O=C(Nc1cccnc1)C1Cc2c(-c3ccccc3Oc3ccccc3)ccnc2O1 (stereo not given)	?	23.1µM	i	?	?	i
O=C(Nc1ccc2nccnc2c1)Nc1ccccc1Cl	i	15µM	i	18µM	i	i
Cc1ccccc1-c1cc2c(nn1)-c1ccccc1C2=O	i	?	i	?	i	?
CC(C)(C)NC(=O)N1CCN(c2ncccc2C(F)(F)F)CC1	i	i	i	i	i	i
Nc1nn2cc(-c3ccccc3)nc2c2ccccc12	?	?	i	?	?	16µM
Cc1cc(-c2c(C)[nH]n(-c3ccccc3)c2=O)n(-c2ccccc2)n1	i	i	i	i	i	i
CC(C)CN(CCCNC(=O)CN1C(=O)COc2ccc(S(=O)(=O)N3CCOCC3)cc21)CC(C)C	i	i	i	i	i	i
CC(=O)Nc1ccc(NC(=O)C(C)OC(=O)/C=C/c2cnc3ccccc3n2)cc1 (stereo not given)	i	i	i	i	i	i
CC(C)c1ccc(NC(=O)N2CCCC2C(=O)Nc2ccc(-n3cnnn3)cc2)cc1 (stereo not given)	i	i	i	i	i	i
Cc1ccc(CNC(=O)C2CCCCC2C(=O)O)cc1 (stereo not given)	i	i	i	i	i	i
CCOc1cc(S(=O)(=O)n2c(C)nc3ccccc32)ccc1F	?	?	i	?	i	i
Cc1cc2nnc(SCC(=O)Nc3cc(S(=O)(=O)N4CCOCC4)ccc3Cl)n2c2ccccc12	i	16.4µM	i	?	i	?
O=C(Nc1ccccc1)c1nc[nH]c1C(=O)NCCCNC(=O)c1[nH]cnc1C(=O)Nc1ccccc1	i	15µM	i	?	i	i
COc1cc(S(=O)(=O)Nc2cccc(C)c2)ccc1NC(=O)c1cccnc1	i	14.6µM	?	?	i	20.6µM
CSc1nncc(=O)[nH]1	i	23µM	i	?	i	i
COc1ccccc1NC(=O)CN1CCN(CC(=O)Nc2ccc(C)c(F)c2)CC1	i	16µM	i	16µM	i	i
COc1cccc(CNc2ncnc3cc(Cl)ccc23)c1	?	?	i	?	i	?
CCC(=O)c1ccc(Oc2nc3c(c(=O)n(C)c(=O)n3C)n2CC)cc1	i	?	i	?	i	i
Cc1cc(CNC(=O)[C@H](C)[C@@H]2C[C@@]2(C)[C@@H](NC(=O)OCc2ccccc2)c2ccccc2)nn1C	i	?	i	23µM	i	i
COc1ccc(CCNC(=O)c2ccc3c(c2)N(Cc2ccccc2Cl)C(=O)c2ccccc2S3)cc1OC	nt	7.3µM	nt	6.5µM	nt	nt
CCOc1ccccc1NC(=O)CSc1nnnn1C1CCCC1	i	?	i	i	i	?
O=C(N/N=C/c1ccc(Br)s1)c1ccccc1[N+](=O)[O-]	i	i	i	i	i	?
O=C(NC1(O)C(=O)c2ccccc2C1=O)c1ccccc1	i	?	i	25.9µM	i	i
CCc1ccc(CNC(=O)c2cnc3sc4cc(OC)ccc4n3c2=O)cc1	nt	i	i	i	nt	i
CC(=O)Nc1ccc(C(=O)N2CCCC(n3cc(C(=O)NCC(C)C)nn3)C2)cc1 (stereo not given)	nt	i	nt	i	nt	nt
SMILES	HT1080 IDH1KD tx	TDP1 cell noCPT	KB-3-1 tox	DT40 TDP1 CPT	HT1080-NT tox	KB-V1 cytotox
COc1ccccc1N1CCN(C(=O)c2ccc(CN3CCc4ccccc4C3)cc2)CC1	i	?	i	16.4µM	i	i
COC(=O)CC1(c2ccc(OC)cc2)C(=O)c2ccccc2C1=O	?	?	i	i	?	?
Nc1ccc2nc(SCC(=O)Nc3ccc(N4CCOCC4)c(Cl)c3)sc2c1	i	23µM	?	?	?	?
O=C(COC(=O)/C=C/c1cccc(F)c1)NCc1ccc2c(c1)OCO2	i	i	i	i	i	i
CC(C)(C)OC1NS(=O)(=O)OCC1NCOC(Cl)(Cl)Cl (stereo not given)	i	3.7µM	i	3.3µM	i	i
COc1cc(OC)cc(C(=O)/C=C2\Sc3ccccc3N2C)c1	i	i	i	i	?	i
CCCN1CCC(N(CCc2ccccc2)Cc2ccccc2)CC1	i	?	i	i	i	i
COc1cc(OC)c(OC)cc1CN1CCc2nc(N3CCN(c4ncccn4)CC3)ncc2C1	nt	23µM	i	16µM	nt	i
NC(=O)C1CCN(C(=O)c2ccc(NS(=O)(=O)c3ccc(F)c(F)c3)cc2)CC1	i	i	i	i	i	i
C=CCNc1oc(-c2cccs2)nc1C#N	i	i	?	i	i	?
CO[C@H]1C[C@H](O[C@@H]2/C(C)=C/C[C@@H]3C[C@@H](C[C@]4(CC[C@H](C)[C@@H](C5CCCCC5)O4)O3)OC(=O)[C@@H]3C=C(C)/C(=N/O)[C@H]4OC/C(=C\C=C\[C@@H]2C)[C@]43O)O[C@@H](C)[C@@H]1O	nt	i	nt	i	nt	nt
Cc1ccc(S(=O)(=O)Nc2ccc3c(c2)C(=O)N([C@@H](C)CO)C[C@@H](C)[C@@H](CN(C)C(=O)NC2CCCCC2)OCCCC[C@H](C)O3)cc1	i	i	i	i	i	i
Cc1ccc2nc(-c3cccc(Br)c3)c(Cc3cccc(Cl)c3)n2c1	i	18µM	i	?	i	i
COc1cc2ncnc(NCc3cc(F)ccc3F)c2cc1OC	i	?	i	i	i	i
Cc1ccc2nc(CSc3nc(C)ccc3C#N)[nH]c2c1	16µM	32µM	i	18µM	18µM	i
O=C(C/C=N\OCc1ccc([N+](=O)[O-])cc1)Nc1ccc(Br)cc1	i	i	?	i	i	i
O=C(O)CCN=CC1=C(O)CC(c2ccccc2)CC1=O (stereo not given)	i	i	i	i	i	i
COc1ccc2nc3oc(C(=O)N(C)c4ccc(Cl)cc4)cc3cc2c1	nt	?	i	i	nt	i
O=C(Nc1ccccc1Oc1cccnc1)C1CCCN(Cc2ccccc2O)C1 (stereo not given)	i	15µM	i	?	i	i
Cc1cccc(C)c1-n1nnnc1C1(C)CCC(=O)N1C1CC1 (stereo not given)	i	i	i	i	i	i
Cc1nnc(OCc2nc3ccccc3n2C)c2ccccc12	i	?	?	?	i	9.2µM
